According to PubChem BioAssay (Tox21):
Records with an inconclusive call do not appear. The source made the active and inactive calls. Unless noted, the call rests on the fitted dose curve; in most records, active means well fitted curve in the direction sought with a large enough effect in the repeat runs; inconclusive means weak or mixed curves; inactive means no such curve, though single readings can be large; an effect the other way counts as inactive or inconclusive.

Assays:
[1] = qHTS assay to identify small molecule agonists of the androgen receptor (AR) signaling pathway in the presence of an antagonist - cell viability counter screen (AID 1259379); further: nearly all actives have a fitted effect of over 25% in size; further: potency means the concentration at half of the fitted maximal effect
Summary of the method: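 Viability counter screen: CellTiter-Fluor fluorescence, measured in the same wells as the luciferase read-out. MDA-kb2 cells, 3,000/well, with nilutamide at 3.0uM final and compounds at 15 concentrations, 16 hr at 37C, 0% CO2.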

[2] = molecular target: Androgen receptor (Homo sapiens) (UniProt P10275); test: qHTS assay to identify small molecule agonists of the androgen receptor (AR) signaling pathway in the presence of an antagonist (AID 1259381; calls by dose curve; further: nearly all actives have a fitted effect of over 15% in size; further: potency means the concentration at half of the fitted maximal effect)
Summary of the method: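 Luciferase read-out (ONE-Glo, 30min room temperature) in MDA-kb2 MMTV-reporter cells; agonist mode run in presence of AR antagonist nilutamide, 3.0uM final. Compounds tested as 15-point series, 16hr exposure at 37C, 0% CO2.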

[3] = qHTS assay to identify small molecule antagonists of the estrogen receptor beta (ER-beta) signaling pathway - cell viability counter screen (AID 1259382); further: nearly all actives have a fitted effect of over 55% in size; further: potency means the concentration at half of the fitted maximal effect
Summary of the method: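 Luminescent ATP read-out (CellTiter-Glo, 30 min, RT) taken in the same wells as the bla reporter assay. HEK293T ER-beta-UAS-bla cells in 2% charcoal-stripped FBS were exposed to compounds with 1nM E2 for 16 hr at 37C.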

[4] = qHTS assay to identify small molecule agonists or antagonists of the thyroid stimulating hormone receptor (TSHR) signaling pathway - wild type cell line counter screen (AID 1259384; calls by dose curve; further: on the % scale 0 is the no-effect control and ±100 the full control effect)
Summary of the method: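 Wild-type Hek293 cells, 800/well, 18 h at 37C, then compound with Ro20-1724 for 30 min RT. cAMP by HTRF (cAMP-d2/anti-cAMP cryptate), 1 h RT, fluorescence read. 15 concentrations, triplicates.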

[5] = qHTS assay to identify small molecule agonists of the estrogen receptor alpha (ER-alpha) signaling pathway in the presence of an antagonist - cell viability counter screen (AID 1259386);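 further: cells exposed to compounds for 22 h at 37 °C before the viability read; nearly all actives have a fitted effect of over 30% in size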; further: potency means the concentration at half of the fitted maximal effect
Summary of the method: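 Read-out: CellTiter-Fluor fluorescence after 1hr reagent incubation, measured in the same wells as the luciferase readout. VM7Luc4E2 cells were exposed to 15 compound concentrations with 10.0nM ICI-182,780 for 22hr at 37C.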

[6] = molecular target: Progesterone receptor (Homo sapiens) (UniProt P06401); test: qHTS assay to identify small molecule agonists of the progesterone receptor (PR) signaling pathway (AID 1346784; calls by dose curve; further: on the % scale 0 is the no-effect control and ±100 the full control effect; nearly all actives have a fitted effect of over 30% in size)
Summary of the method: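 Agonist mode, quantitative HTS format in a HEK 293T line expressing a UAS-controlled beta-lactamase reporter; 16 hr compound exposure at 37C in 2% charcoal-stripped FBS, then LiveBLAzer B/G FRET fluorescence.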

[7] = qHTS assay to identify small molecule antagonists of the progesterone receptor (PR) signaling pathway - cell viability counter screen (AID 1346798); further: nearly all actives have a fitted effect of over 50% in size; further: potency means the concentration at half of the fitted maximal effect
Summary of the method: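 Same-well multiplex: after 16 hr at 37C with compound and R5020 stimulation, HEK293T cells carrying a UAS-bla reporter received LiveBLAzer substrate (2 hr RT), then CellTiter-Glo (30 min RT) for luminescent viability.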

[8] = qHTS assay to identify small molecule agonists of the progesterone receptor (PR) signaling pathway - cell viability counter screen (AID 1346799; calls by dose curve; further: nearly all actives have a fitted effect of over 45% in size; further: potency means the concentration at half of the fitted maximal effect)
Summary of the method: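 Counter screen for cytotoxicity: compound-treated PR-UAS-bla HEK293T cells (16 hr, 37C, 5% CO2) were assayed with CellTiter-Glo, luminescence measured after 30 min at room temperature.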

[9] = molecular target: Thyrotropin-releasing hormone receptor (Homo sapiens) (UniProt P34981); test: qHTS assay to identify small molecule antagonists of the thyrotropin-releasing hormone receptor (TRHR) signaling pathway (AID 1346877; active means well fitted inhibition curve with a large enough effect in the repeat runs, not every such curve was filed as active; further: series mostly up to about 51 µM; on the % scale 0 is the no-effect control and ±100 the full control effect)
Summary of the method: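 HEK293/TRHR cells, 18 h, 37 °C; Ca2+ dye 2 h; cpd 5 min RT; TRH 1 nM final; fluorescence read 3 min, 1 s intervals; 15 concs, triplicate.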

[10] = molecular target: Thyrotropin-releasing hormone receptor (Homo sapiens) (UniProt P34981); test: qHTS assay to identify small molecule agonists of the thyrotropin-releasing hormone receptor (TRHR) signaling pathway (AID 1346891; calls by dose curve;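 further: HEK293 cells expressing TRHR with calcium dye readout; series mostly up to about 58 µM; on the % scale 0 is the no-effect control and ±100 the full control effect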)
Summary of the method: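 Agonist-mode calcium mobilisation screen: TRHR-transfected HEK293 cells cultured overnight (18 h), dye-loaded for 2 h at 37 °C, exposed to compounds, and monitored by fluorescence for 3 min.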

[11] = Caspase-3/7 induction in HepG2 cells by small molecules, qHTS assay (AID 1346978); further: nearly all actives have a fitted effect of over 15% in size; further: potency means the concentration at half of the fitted maximal effect
Summary of the method: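 Wild-type HepG2 cells, 2,000/well, settled 5 hr at 37 C and 5% CO2, then compound-treated for 17 hr; caspase-3/7 activity read by luminescent Caspase-Glo 3/7 after 30 min at room temperature.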

[12] = qHTS assay to identify small molecule agonists of the estrogen receptor beta (ER-beta) signaling pathway - cell viability counter screen (AID 1259380); further: potency means the concentration at half of the fitted maximal effect; nearly all actives have a fitted effect of over 30% in size
Summary of the method: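 Luminescence read-out (CellTiter-Glo, 30 min, room temp) taken in the same wells as the beta-lactamase reporter assay; ER-beta-UAS-bla HEK293T cells exposed to DMSO-dissolved compounds for 16 hr at 37C in 2% charcoal-stripped FBS medium.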

[13] = molecular target: Estrogen receptor (Homo sapiens) (UniProt P03372); test: qHTS assay to identify small molecule agonists of the estrogen receptor alpha (ER-alpha) signaling pathway in the presence of an antagonist (AID 1259383; calls by dose curve; further: nearly all actives have a fitted effect of over 15% in size; further: potency means the concentration at half of the fitted maximal effect)
Summary of the method: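 Luciferase luminescence (ONE-Glo, 30min at room temperature) measured in VM7Luc4E2 cells after 22hr compound exposure at 15 concentrations, with 10.0nM ICI-182,780 final present; cells express endogenous ER-alpha and carry four EREs upstream of luciferase.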

[14] = molecular target: Progesterone receptor (Homo sapiens) (UniProt P06401); test: qHTS assay to identify small molecule antagonists of the progesterone receptor (PR) signaling pathway (AID 1346795; active means well fitted inhibition curve with a large enough effect in the signal ratio in the repeat runs, not every such curve was filed as active; the % refers to the signal ratio; further: potency means the concentration at half of the fitted maximal effect)
Summary of the method: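 HEK293T PR-UAS-bla reporter cells in charcoal-stripped serum (2%) received compound after a 6 hr settling period, followed by R5020 agonist at 1 nM final; 16 hr incubation preceded the FRET substrate step and fluorescence measurement.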

[15] = qHTS assay to identify small molecule antagonists of the TGF-beta/Smad signaling pathway - cell viability counter screen (AID 1346824); further: nearly all actives have a fitted effect of over 50% in size; further: potency means the concentration at half of the fitted maximal effect
Summary of the method: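 SBE-bla HEK 293T cells, incubated overnight, then compound plus 0.25 ng/mL TGF-beta1 (stock added) for 5 hr at 37 C. Viability was read in the same wells by CellTiter-Glo luminescence after 30 min at room temperature.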

[16] = qHTS assay to identify small molecule agonists of the TGF-beta/Smad signaling pathway - cell viability counter screen (AID 1346829); further: nearly all actives have a fitted effect of over 45% in size; further: potency means the concentration at half of the fitted maximal effect
Summary of the method: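 SBE-bla HEK 293T cells plated overnight, compound exposure 5 hr at 37 C. Viability read in the same wells by CellTiter-Glo luminescence after 30 min at room temperature, following the beta-lactamase read.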

[17] = qHTS assay to identify small molecule agonists of the TGF-beta/Smad signaling pathway (AID 1346859; active means well fitted activation curve with a large enough effect in the signal ratio in the repeat runs, not every such curve was filed as active; the % refers to the signal ratio; further: series mostly up to about 77 µM; on the % scale 0 is the no-effect control and ±100 the full control effect)
Summary of the method: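 Smad-responsive beta-lactamase reporter cells (HEK 293T) received compounds from DMSO stocks after overnight attachment, were incubated 5 hr, then treated 2 hr with FRET substrate before dual-emission fluorescence measurement (405 nm excitation).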

[18] = Human pregnane X receptor (PXR) small molecule agonists, qHTS cell viability counter screen (AID 1346977); further: nearly all actives have a fitted effect of over 50% in size; further: potency means the concentration at half of the fitted maximal effect
Summary of the method: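 Measures live-cell protease fluorescence (CellTiter-Fluor) in PXR-Luc HepG2 cells treated 24hr with compounds at 37C. Cells had 5hr to attach before pin transfer of DMSO solutions.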

[19] = molecular target: Thyrotropin receptor (Homo sapiens) (UniProt P16473); test: qHTS assay to identify small molecule antagonists of the thyroid stimulating hormone receptor (TSHR) signaling pathway (AID 1259385; calls by dose curve; further: on the % scale 0 is the no-effect control and ±100 the full control effect; nearly all actives have a fitted effect of over 20% in size)
Summary of the method: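 TSHR-HEK293 cells (800/well) plated 18 h, then compounds with Ro20-1724 and TSH at 1.5 ng/mL final, 30 min at room temperature. cAMP quantified by HTRF (cAMP-d2/anti-cAMP-cryptate, 1 h); 15 concentrations in triplicate.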

Chain of Estrogen receptor (Homo sapiens) (P03372 whole entry, looked up): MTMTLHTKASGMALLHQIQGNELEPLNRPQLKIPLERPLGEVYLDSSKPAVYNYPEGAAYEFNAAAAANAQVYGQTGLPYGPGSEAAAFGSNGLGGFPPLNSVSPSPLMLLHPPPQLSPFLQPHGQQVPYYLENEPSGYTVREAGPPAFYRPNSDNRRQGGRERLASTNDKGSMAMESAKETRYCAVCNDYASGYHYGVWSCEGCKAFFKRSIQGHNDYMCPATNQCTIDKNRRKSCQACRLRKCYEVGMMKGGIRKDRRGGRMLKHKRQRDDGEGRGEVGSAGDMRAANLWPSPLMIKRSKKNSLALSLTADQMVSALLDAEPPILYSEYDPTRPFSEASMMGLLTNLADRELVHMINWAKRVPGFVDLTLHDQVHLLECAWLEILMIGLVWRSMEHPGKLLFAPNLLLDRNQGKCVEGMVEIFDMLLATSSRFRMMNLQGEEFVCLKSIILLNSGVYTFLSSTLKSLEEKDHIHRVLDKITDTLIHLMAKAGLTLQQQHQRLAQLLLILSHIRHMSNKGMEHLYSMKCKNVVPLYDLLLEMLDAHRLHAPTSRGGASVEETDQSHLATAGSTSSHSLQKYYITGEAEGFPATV
Chain of Thyrotropin receptor (Homo sapiens) (P16473 whole entry, looked up): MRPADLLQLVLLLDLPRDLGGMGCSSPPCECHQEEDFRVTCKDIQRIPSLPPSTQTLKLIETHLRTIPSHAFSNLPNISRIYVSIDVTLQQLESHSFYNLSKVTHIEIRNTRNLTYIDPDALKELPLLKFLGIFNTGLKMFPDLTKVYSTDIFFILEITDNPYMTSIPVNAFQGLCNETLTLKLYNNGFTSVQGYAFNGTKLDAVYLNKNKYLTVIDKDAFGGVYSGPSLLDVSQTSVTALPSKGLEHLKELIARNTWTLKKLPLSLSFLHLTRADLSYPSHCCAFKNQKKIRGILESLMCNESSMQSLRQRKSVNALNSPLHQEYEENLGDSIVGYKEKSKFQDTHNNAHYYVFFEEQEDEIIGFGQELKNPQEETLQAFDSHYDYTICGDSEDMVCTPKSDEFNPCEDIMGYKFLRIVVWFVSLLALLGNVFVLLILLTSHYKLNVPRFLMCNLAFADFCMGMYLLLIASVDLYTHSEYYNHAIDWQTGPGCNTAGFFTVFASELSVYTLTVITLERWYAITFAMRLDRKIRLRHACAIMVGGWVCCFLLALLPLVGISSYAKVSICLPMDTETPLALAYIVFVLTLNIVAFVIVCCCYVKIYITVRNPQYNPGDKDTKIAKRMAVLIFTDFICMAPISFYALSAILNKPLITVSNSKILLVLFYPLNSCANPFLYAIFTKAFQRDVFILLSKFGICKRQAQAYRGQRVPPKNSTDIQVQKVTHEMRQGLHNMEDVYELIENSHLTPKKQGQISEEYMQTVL
Chain of Thyrotropin-releasing hormone receptor (Homo sapiens) (P34981 whole entry, looked up): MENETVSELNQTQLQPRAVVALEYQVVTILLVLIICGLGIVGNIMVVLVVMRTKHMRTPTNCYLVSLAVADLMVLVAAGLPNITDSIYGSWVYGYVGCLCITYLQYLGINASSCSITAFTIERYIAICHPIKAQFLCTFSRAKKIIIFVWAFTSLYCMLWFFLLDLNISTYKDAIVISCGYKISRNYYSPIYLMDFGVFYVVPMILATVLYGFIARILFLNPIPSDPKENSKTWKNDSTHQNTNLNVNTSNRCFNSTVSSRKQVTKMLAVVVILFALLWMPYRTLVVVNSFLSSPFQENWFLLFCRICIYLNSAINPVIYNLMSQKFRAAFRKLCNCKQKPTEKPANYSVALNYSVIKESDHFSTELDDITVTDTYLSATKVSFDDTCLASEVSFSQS
Chain of Progesterone receptor (Homo sapiens) (P06401 whole entry, looked up): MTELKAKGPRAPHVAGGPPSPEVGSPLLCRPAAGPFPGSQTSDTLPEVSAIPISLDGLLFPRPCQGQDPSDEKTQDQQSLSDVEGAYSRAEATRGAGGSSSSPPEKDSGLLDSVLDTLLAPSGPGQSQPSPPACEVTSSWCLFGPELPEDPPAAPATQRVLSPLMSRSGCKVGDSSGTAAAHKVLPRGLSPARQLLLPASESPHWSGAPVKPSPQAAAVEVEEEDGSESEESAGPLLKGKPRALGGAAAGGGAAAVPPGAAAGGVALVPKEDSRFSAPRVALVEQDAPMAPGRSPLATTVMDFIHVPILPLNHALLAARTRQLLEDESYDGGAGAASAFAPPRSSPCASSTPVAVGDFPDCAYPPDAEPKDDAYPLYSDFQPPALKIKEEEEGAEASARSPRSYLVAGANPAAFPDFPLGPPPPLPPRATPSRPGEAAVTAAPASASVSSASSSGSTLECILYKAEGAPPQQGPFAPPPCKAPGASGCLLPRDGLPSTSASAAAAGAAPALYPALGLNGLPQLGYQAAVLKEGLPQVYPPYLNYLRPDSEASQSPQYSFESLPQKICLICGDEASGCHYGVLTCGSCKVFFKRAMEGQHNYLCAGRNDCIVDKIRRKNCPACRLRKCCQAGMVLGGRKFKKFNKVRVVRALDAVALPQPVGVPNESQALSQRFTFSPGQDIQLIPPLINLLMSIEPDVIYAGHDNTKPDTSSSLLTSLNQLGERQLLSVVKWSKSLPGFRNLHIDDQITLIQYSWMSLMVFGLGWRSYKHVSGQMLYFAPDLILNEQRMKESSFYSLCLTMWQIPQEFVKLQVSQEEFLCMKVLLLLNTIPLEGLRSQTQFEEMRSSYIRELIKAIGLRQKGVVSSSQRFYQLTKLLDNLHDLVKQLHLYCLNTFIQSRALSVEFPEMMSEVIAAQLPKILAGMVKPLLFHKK
Chain of Androgen receptor (Homo sapiens) (P10275 whole entry, looked up): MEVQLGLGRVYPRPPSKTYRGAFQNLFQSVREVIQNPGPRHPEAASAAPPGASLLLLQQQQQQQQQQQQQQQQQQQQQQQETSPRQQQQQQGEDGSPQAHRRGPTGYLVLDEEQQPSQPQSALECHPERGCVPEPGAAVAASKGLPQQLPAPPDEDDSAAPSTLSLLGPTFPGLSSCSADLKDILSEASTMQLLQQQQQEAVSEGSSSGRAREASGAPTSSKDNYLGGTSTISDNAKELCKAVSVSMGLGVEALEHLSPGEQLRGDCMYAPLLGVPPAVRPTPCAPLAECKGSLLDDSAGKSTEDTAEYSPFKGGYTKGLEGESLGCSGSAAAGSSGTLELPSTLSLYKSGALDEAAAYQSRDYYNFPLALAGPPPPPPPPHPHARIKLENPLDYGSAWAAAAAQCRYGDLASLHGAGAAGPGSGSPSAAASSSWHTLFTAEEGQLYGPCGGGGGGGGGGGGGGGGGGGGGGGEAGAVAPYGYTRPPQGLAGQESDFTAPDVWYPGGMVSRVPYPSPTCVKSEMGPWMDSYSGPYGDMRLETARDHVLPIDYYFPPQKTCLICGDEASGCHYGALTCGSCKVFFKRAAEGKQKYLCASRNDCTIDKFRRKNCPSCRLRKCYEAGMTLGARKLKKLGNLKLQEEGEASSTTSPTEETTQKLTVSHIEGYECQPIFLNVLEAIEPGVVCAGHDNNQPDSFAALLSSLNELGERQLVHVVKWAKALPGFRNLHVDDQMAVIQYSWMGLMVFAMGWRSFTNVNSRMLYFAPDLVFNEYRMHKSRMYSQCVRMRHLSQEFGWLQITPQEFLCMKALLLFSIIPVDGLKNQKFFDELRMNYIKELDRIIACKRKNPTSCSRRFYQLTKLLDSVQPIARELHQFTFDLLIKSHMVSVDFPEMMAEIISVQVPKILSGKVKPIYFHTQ

C[C@]12CC[C@H](O)C[C@H]1CC[C@@H]1[C@@H]2C[C@@H](O)[C@]2(C)[C@@H](C3=CC(=O)OC3)CC[C@]12O
inactive: Potency [1] | outcome [4] | Potency [5] | Potency [6] | Potency [9] | Potency [10] | Potency [11]
active: Potency [2] 2.73 µM | Potency [3] 0.77 µM | Potency [7] 1.72 µM | Potency [8] 1.54 µM

CC(C)N1C(=O)N(c2ccccc2)CSC1=NC(C)(C)C
active: Potency [12] 54.5 µM | Potency [14] 17.2 µM
inactive: Potency [1] | Potency [13] | outcome [4] | Potency [5] | Potency [6] | Potency [15] | Potency [16] | outcome [17] | Potency [9] | Potency [10] | Potency [11]

CN(C)C(=S)[S-].CN(C)C(=S)[S-].[Cu+2]
inactive: activation [17] -6.22% [at 15.8 µM] | caspase activation [11] -18.7% [at 19 µM]
active: Potency [1] 3.33 µM | Potency [12] 5.92 µM | Potency [3] 7.45 µM | Potency [5] 13.2 µM | Potency [7] 1.18 µM | Potency [8] 1.49 µM | Potency [16] 9.46 µM | Potency [18] 5.92 µM

O=C(NC(=O)c1c(F)cccc1F)Nc1cc(Cl)c(OC(F)(F)C(F)F)c(Cl)c1
inactive: Potency [1] | Potency [2] | Potency [3] | Potency [13] | outcome [4] | Potency [19] | Potency [5] | Potency [6] | Potency [14] | Potency [15] | Potency [16] | Potency [9] | Potency [10] | Potency [18] | Potency [11]

CN(C)C1CSSSC1
inactive: Potency [1] | Potency [3] | Potency [13] | outcome [4] | Potency [5] | Potency [6] | Potency [14] | Potency [7] | Potency [8] | Potency [16] | outcome [17] | Potency [9] | Potency [10] | Potency [18] | Potency [11]

CC(C)(C)c1ccc(CSc2cnn(C(C)(C)C)c(=O)c2Cl)cc1
inactive: Potency [3] | Potency [13] | outcome [4] | Potency [7] | Potency [15] | Potency [16] | outcome [17] | Potency [9] | Potency [10] | Potency [11]
active: Potency [1] 0.0433 µM | Potency [5] 2.43 µM | Potency [18] 0.122 µM

Cc1cc(C)cc(OP(=O)(Oc2cc(C)cc(C)c2)Oc2cc(C)cc(C)c2)c1
inactive: Potency [1] | Potency [3] | Potency [13] | outcome [4] | Potency [19] | Potency [5] | Potency [7] | Potency [16] | outcome [17] | Potency [18] | Potency [11]

Oc1ccc(C2(c3ccc(O)cc3)CCCCC2)cc1
inactive: Potency [1] | outcome [4] | Potency [15] | Potency [16] | outcome [17] | Potency [9] | Potency [10]
active: Potency [3] 57.9 µM | Potency [13] 14.5 µM | Potency [18] 57.9 µM

CCOCCOC(C)=O
inactive: Potency [1] | Potency [3] | Potency [13] | Potency [19] | Potency [16] | outcome [17] | Potency [9] | Potency [10] | Potency [18] | Potency [11]

O=[N+]([O-])c1cc([N+](=O)[O-])c2ccccc2c1
inactive: Potency [1] | Potency [3] | outcome [4] | Potency [6] | Potency [15] | Potency [9] | Potency [10]

CC(C)(C)c1cc([N+](=O)[O-])cc(C(C)(C)C)c1O
active: Potency [1] 8.63 µM | Potency [5] 8.63 µM | Potency [14] 30.6 µM | Potency [18] 5.45 µM
inactive: Potency [3] | Potency [13] | Potency [19] | Potency [6] | Potency [16] | Potency [9] | Potency [10] | Potency [11]

CN(C)CCc1c[nH]c2ccc(O)cc12
active: Potency [14] 53.2 µM | Potency [7] 42.3 µM
inactive: Potency [1] | Potency [3] | Potency [5] | Potency [6] | Potency [8] | Potency [15] | Potency [16] | outcome [17] | Potency [9] | Potency [10] | Potency [11]

CC1(C)CN=C(NN=C(/C=C/c2ccc(C(F)(F)F)cc2)/C=C/c2ccc(C(F)(F)F)cc2)NC1
inactive: Potency [13] | outcome [4]
active: Potency [1] 30.6 µM | Potency [3] 19.3 µM | Potency [5] 43.3 µM | Potency [8] 21.7 µM | Potency [15] 38.9 µM | Potency [16] 34.7 µM | Potency [18] 12.2 µM | Potency [11] 12.2 µM

CCOC(=O)C1(c2ccccc2)CCN(CCC(C#N)(c2ccccc2)c2ccccc2)CC1
inactive: Potency [1] | Potency [3] | Potency [13] | Potency [19] | Potency [5] | Potency [6] | Potency [8] | Potency [15] | Potency [16] | outcome [17] | Potency [9] | Potency [10] | Potency [18] | Potency [11]
